Entries with a potency or affinity are not part of this list. Active and inactive are the calls of the source.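 The calls were made as follows: active = increase of the KCNQ2 potassium channel current at -35 mV by at least one tested dose; inactive = no tested dose increases that current.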
Target: Potassium voltage-gated channel subfamily KQT member 2 (Rattus norvegicus) (UniProt O88943)
Test: potentiation of rat KCNQ2 current – cell-based, retigabine-insensitive compounds, dose response (AID 2654)
Details: KCNQ2-CHO cells, automated patch clamp current potentiation; at 30 µM (top of the series)

Sequence of Potassium voltage-gated channel subfamily KQT member 2 (Rattus norvegicus) (O88943 whole entry, looked up): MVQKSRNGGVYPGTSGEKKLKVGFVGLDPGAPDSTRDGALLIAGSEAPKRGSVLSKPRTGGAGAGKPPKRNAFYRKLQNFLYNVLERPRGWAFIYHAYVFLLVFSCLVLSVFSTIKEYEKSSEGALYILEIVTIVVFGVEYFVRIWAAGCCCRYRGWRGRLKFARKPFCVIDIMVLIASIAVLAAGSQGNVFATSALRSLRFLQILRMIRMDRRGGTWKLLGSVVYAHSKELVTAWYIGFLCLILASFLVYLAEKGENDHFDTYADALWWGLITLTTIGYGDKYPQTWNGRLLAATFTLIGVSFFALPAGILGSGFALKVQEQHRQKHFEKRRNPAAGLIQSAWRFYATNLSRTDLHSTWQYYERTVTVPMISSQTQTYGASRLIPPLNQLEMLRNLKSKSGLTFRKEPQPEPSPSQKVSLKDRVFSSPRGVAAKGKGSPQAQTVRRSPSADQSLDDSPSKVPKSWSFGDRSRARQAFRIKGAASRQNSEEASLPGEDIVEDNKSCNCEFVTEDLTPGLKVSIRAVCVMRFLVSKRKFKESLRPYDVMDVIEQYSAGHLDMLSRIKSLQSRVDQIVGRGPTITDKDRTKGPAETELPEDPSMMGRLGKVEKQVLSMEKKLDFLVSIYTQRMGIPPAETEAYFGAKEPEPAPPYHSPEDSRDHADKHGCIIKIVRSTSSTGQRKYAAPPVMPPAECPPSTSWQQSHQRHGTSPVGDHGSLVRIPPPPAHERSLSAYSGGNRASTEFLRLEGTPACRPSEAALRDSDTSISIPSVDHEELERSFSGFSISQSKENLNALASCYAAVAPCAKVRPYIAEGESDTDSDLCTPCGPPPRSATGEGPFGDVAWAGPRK

SMILES	potentiation
Cc1ccnc(NC(=O)NCc2ccc(Cl)cc2Cl)c1	-3.77 (inactive)
S=C(NCC1CCCCC1)Nc1cccnc1	14.3 (inactive)
FC(F)(F)c1cccc(NC(=S)Nc2cccnc2)c1	96.9
Cc1ccnc(NC(=O)Nc2cccc(F)c2)c1	-0.24 (inactive)
O=C(Nc1cccnc1)Nc1ccc(Br)cc1Cl	0.99 (inactive)
Cc1cncc(NC(=O)NCc2ccc(Cl)cc2Cl)c1	-19.5 (inactive)
S=C(NCc1ccccc1)Nc1cccnc1	-6.69 (inactive)
Cc1ccc(Cl)cc1NC(=O)Nc1cccnc1	-2.18 (inactive)
Cc1ccc(NC(=O)Nc2cccnc2)c(C)c1	36.1 (inactive)
O=C(NCc1ccc(Cl)cc1Cl)Nc1nccs1	12.4 (inactive)
Fc1ccc(NC(=S)Nc2cccnc2)c(F)c1	-38.9 (inactive)
Cc1cc(NC(=O)Nc2cccc(F)c2)cnc1Cl	-1.64 (inactive)
COc1ccc(C)cc1NC(=O)Nc1cccnc1	0.86 (inactive)
O=C(NCC(F)(F)F)Nc1cccnc1	-1.35 (inactive)
COc1ccc(Cl)cc1NC(=S)Nc1cccnc1	3.47 (inactive)
S=C(Nc1ccc(Cl)cc1)Nc1cccnc1	18.5 (inactive)
O=C(Nc1cccnc1)N1CCOCC1	12.8 (inactive)
O=C(Nc1cccnc1)Nc1ccc(Cl)c(Cl)c1	5.41 (inactive)
O=C(Nc1cccnc1)Nc1ccc(Cl)cc1Cl	2.74 (inactive)
Fc1ccc(NC(=S)Nc2cccnc2)cc1	25.8 (inactive)
S=C(Nc1cccnc1)NC1CCCC1	-2.86 (inactive)
Cc1ccc(CNC(=S)Nc2cccnc2)cc1	-2.47 (inactive)
COc1cccc(NC(=S)Nc2cccnc2)c1	17.9 (inactive)
O=C(Nc1cccnc1)N(CC1CC1)c1ccccc1	-0.98 (inactive)
Cc1cc(NC(=O)NCc2ccc(Cl)cc2Cl)cnc1Cl	-14.9 (inactive)
Cc1cc(Cl)ccc1NC(=S)Nc1cccnc1	-3.35 (inactive)
Fc1ccc(NC(=S)Nc2cccnc2)c(Cl)c1	10.5 (inactive)
